Results from PubChem BioAssay (Tox21).
Unmarked numbers belong to inactive results. Inconclusive results are not listed. Where a call stands in place of a potency, no number is given. The source made the active and inactive calls. Unless noted, calls come from the whole dose curve; as a rule, active = well fitted curve in the direction sought with a large enough effect in the repeat runs; inconclusive = weak or mixed curves; inactive = no such curve, though single readings can be large; an effect the other way counts as inactive or inconclusive.

How the values were obtained:
[1] = molecular target: Luciferin 4-monooxygenase (Photinus pyralis) (UniProt P08659); test: qHTS assay to identify small molecule inhibitors of firefly luciferase (AID 1224835); note: nearly all actives have a fitted effect of over 25% in size; note: potency is the fitted concentration of half-maximal effect
Luciferin 4-monooxygenase (Photinus pyralis), sequence (P08659 whole entry, looked up): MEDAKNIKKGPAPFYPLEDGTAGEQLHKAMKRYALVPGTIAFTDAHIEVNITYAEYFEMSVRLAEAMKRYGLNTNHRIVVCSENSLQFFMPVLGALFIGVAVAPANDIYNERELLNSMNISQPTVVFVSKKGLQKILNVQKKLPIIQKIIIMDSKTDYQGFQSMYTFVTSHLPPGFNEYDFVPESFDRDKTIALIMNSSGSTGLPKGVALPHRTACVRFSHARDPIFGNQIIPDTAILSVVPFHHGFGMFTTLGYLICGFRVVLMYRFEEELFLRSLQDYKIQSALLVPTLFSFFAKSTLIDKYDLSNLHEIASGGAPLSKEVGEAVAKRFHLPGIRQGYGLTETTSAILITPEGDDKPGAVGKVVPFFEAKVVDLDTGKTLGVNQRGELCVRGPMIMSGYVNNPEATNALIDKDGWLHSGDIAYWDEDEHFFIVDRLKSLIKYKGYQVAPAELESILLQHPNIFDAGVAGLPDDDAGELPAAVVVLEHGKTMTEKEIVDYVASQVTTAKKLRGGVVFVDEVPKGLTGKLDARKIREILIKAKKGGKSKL
In short: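 Inhibition of purified Photinus luciferase is measured by luminescence. Substrate levels (D-luciferin, ATP) sit at their KM values. Each compound is tested in a concentration series.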

[2] = qHTS assay to identify small molecule agonists of the constitutive androstane receptor (CAR) signaling pathway - cell viability counter screen (AID 1224836); note: nearly all actives have a fitted effect of over 45% in size; note: potency is the fitted concentration of half-maximal effect
In short: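 HepG2-CYP2B6-hCAR, 2500 cells/well, 4 h pre-incubation; cpd 15 conc + PK11195 0.75 uM final; 23 h, 37 C/5% CO2; CellTiter-Fluor, fluorescence.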

[3] = qHTS assay to identify small molecule antagonists of the constitutive androstane receptor (CAR) signaling pathway - cell viability counter screen (AID 1224837); note: nearly all actives have a fitted effect of over 45% in size; note: potency is the fitted concentration of half-maximal effect
In short: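 Using CellTiter-Fluor, viability is scored in HepG2 cells stably carrying hCAR and a 2.2kb CYP2B6 reporter after 23 hr compound exposure across 15 concentrations, with CITCO present at 50 nM.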

[4] = qHTS assay to identify small molecule antagonists of the estrogen related receptor signaling pathway with the pleiotropic PPARgamma coactivator (PGC) from Tox21 10K library - cell viability counter screen (AID 1224840; active = well fitted cell-killing curve with a large enough effect in the repeat runs, not every such curve was filed as active; note: nearly all actives have a fitted effect of over 40% in size; note: potency is the fitted concentration of half-maximal effect)
In short: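 Here the PGC/ERR cells serve as a cytotoxicity control: they are exposed to compounds for 17.5 hours at 37 C, and live-cell signal is quantified using CellTiter-Fluor fluorescence.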

[5] = molecular target: Thyrotropin receptor (Homo sapiens) (UniProt P16473); test: qHTS assay to identify small molecule agonists of the thyroid stimulating hormone receptor (TSHR) signaling pathway (AID 1224843; calls by dose curve; note: nearly all actives have a fitted effect of over 45% in size)
Thyrotropin receptor (Homo sapiens), sequence (P16473 whole entry, looked up): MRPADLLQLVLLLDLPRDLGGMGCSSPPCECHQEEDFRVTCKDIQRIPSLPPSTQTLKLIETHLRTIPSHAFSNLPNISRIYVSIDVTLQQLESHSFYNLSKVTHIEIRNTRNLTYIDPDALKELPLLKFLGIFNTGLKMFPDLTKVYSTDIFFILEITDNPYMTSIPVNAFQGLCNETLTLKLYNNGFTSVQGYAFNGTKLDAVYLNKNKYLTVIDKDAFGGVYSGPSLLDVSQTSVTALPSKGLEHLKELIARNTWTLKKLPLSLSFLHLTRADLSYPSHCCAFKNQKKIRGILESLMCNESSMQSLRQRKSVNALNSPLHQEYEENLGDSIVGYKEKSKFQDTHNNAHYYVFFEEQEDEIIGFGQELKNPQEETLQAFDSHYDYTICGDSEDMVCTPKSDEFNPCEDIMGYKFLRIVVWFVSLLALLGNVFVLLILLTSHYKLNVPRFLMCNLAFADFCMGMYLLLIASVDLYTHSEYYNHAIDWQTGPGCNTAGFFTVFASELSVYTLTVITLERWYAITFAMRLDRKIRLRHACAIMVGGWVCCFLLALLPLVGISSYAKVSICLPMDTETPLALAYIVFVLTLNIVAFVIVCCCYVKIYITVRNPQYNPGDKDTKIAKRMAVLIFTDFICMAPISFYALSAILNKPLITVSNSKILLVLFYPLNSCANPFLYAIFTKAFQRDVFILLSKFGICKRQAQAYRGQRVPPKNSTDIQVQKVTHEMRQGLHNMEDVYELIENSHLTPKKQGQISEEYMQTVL
In short: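 HEK293 cells stably bearing the thyrotropin receptor were plated at 800 cells/well and challenged with compound (30 min, RT). Accumulated cAMP was quantified via cAMP-d2 competing for cryptate-tagged antibody.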

[6] = qHTS assay to identify small molecule agonists of the hypoxia (HIF-1) signaling pathway - cell viability counter screen (AID 1224844; calls by dose curve; note: nearly all actives have a fitted effect of over 50% in size; note: potency is the fitted concentration of half-maximal effect)
In short: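 Multiplexed with the HRE beta-lactamase assay, this viability read used CellTiter-Glo luminescence (30 min, RT) on HRE-bla ME-180 cells treated 17 hrs with compounds in 0.5% dialyzed FBS medium.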

[7] = qHTS assay to identify small molecule agonists of H2AX (AID 1224845; active = well fitted activation curve with a large enough effect in the signal ratio in the repeat runs, not every such curve was filed as active; the % refers to the signal ratio)
In short: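 Phospho-H2AX Ser139 measured by HTRF (ex 320 nm; em 665 and 620 nm) after 24 hr antibody incubation. Compounds, 15 concentrations, 0.76% DMSO, were applied to CHO-K1 cells for 3hr at 37C before lysis.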

[8] = qHTS assay to identify small molecule agonists of the hypoxia (HIF-1) signaling pathway (AID 1224846; active = well fitted activation curve with a large enough effect in the signal ratio in the repeat runs, not every such curve was filed as active; the % refers to the signal ratio)
In short: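 Hypoxia-pathway activation was scored as increased beta-lactamase from an HRE-controlled reporter in ME-180 cells; plated at 2,000 cells per well with 0.5% dialyzed FBS, they were exposed 17 hrs to compounds and then given CCF4-AM.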

[9] = qHTS assay to identify small molecule agonists of H2AX - cell viability counter screen (AID 1224847; calls by dose curve; note: nearly all actives have a fitted effect of over 30% in size; note: potency is the fitted concentration of half-maximal effect)
In short: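 Cells plated first: CHO-K1, 1000 per well in 10% FBS medium, incubated overnight at 37C. Then 15-point compound titration added (final DMSO 0.76%) for 3 hr. Finally CellTiter-Glo added and luminescence read.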

[10] = qHTS RealTime-Glo MT Cell Viability Assay in HepG2 cells - 24 hour (AID 1224867); note: nearly all actives have a fitted effect of over 50% in size; note: potency is the fitted concentration of half-maximal effect
In short: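 Cell number in HepG2 cultures estimated from NanoLuc luminescence generated by metabolic reduction of a prosubstrate by living cells. The homogeneous, nonlytic format allowed repeated reads at 0, 8, 16, 24, 32 and 40 h of compound exposure.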

[11] = qHTS RealTime-Glo MT Cell Viability Assay in HEK293 cells - 32 hour (AID 1224868); note: top concentration of the series differs between compounds; nearly all actives have a fitted effect of over 50% in size
In short: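 Homogeneous bioluminescent viability format in HEK293 cells (600 cells/well). Following 5 h at 37 C/5% CO2, 23 nL compound was pintooled; the signal was measured repeatedly during 40 h incubation.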

[12] = A CellTox Green Cytotoxicity Assay to monitor cytotoxicity in HEK293 cells - 0 hour (AID 1224869); note: nearly all actives have a fitted effect of over 50% in size
In short: (§1)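 Seeding of HEK293 cells together with cytotoxicity dye preceded a 5 h incubation at 37 C/5% CO2. Test compounds in DMSO were then added and fluorescence monitored across 40 h.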

[13] = qHTS RealTime-Glo MT Cell Viability Assay in HepG2 cells - 40 hour (AID 1224870); note: nearly all actives have a fitted effect of over 50% in size; note: potency is the fitted concentration of half-maximal effect
In short: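 Real-time viability: cells seeded at 600 per well together with NanoLuc and cell-permeant prosubstrate, compounds added after 5 h incubation. Luminescence tracked at 0, 8, 16, 24, 32 and 40 h of exposure.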

[14] = molecular target: Nuclear receptor subfamily 1 group I member 3 (Homo sapiens) (UniProt Q14994); test: qHTS assay to identify small molecule agonists of the constitutive androstane receptor (CAR) signaling pathway (AID 1224839);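 note: HepG2 cells stably carrying human CAR and a CYP2B6 luciferase reporter; nearly all actives have a fitted effect of over 15% in size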
Nuclear receptor subfamily 1 group I member 3 (Homo sapiens), sequence (Q14994 whole entry, looked up): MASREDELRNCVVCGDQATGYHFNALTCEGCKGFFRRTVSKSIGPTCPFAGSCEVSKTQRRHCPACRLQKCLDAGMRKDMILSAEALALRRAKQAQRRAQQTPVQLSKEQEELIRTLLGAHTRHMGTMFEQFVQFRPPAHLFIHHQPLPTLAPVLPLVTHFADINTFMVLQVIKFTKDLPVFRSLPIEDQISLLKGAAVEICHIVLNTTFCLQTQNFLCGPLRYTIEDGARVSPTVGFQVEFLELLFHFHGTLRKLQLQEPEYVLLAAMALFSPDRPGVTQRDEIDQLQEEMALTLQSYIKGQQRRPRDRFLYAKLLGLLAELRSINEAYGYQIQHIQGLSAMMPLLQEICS
In short: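 HepG2-CYP2B6-hCAR cells, 2500/well, 4 h pre-incubation; compounds 15 conc.; PK11195 0.75 uM final; 24 h, 37 C/5% CO2; ONE-Glo luciferase read.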

[15] = qHTS assay to identify small molecule antagonists of the estrogen related receptor signaling pathway with the pleiotropic PPARgamma coactivator (PGC) from Tox21 10K library (AID 1224841; call rule not given here; note: potency is the fitted concentration of half-maximal effect)
In short: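 Each well held 2,000 PGC/ERR cells, pre-incubated six hours (37 C, 5% CO2). Test substances in DMSO were added by pin tool and left for 18 h at 37 C before luciferase detection by One-Glo.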

[16] = qHTS assay to identify small molecule antagonists of the estrogen related receptor (ERR) signaling pathway from Tox21 library (AID 1224848); note: nearly all actives have a fitted effect of over 50% in size; note: potency is the fitted concentration of half-maximal effect
In short: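 Reading was by luminescence 30 min after ONE-Glo addition. Before that, ERR cells at 2,000 per well had rested 6 h at 37 C/5% CO2 and then received pin-tooled compounds in DMSO for 18 h at 37 C.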

[17] = qHTS assay to identify small molecule agonists of the estrogen related receptor (ERR) signaling pathway from Tox21 library (AID 1224849; calls by dose curve; note: nearly all actives have a fitted effect of over 15% in size); conditions: ERR reporter cell line, ONE-Glo luciferase, 18 h
In short: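 Six hours post-seeding at 37 C/5% CO2, ERR cells receive DMSO-solubilised compounds; after 18 h at 37 C, ONE-Glo reagent is applied and luminescence recorded.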

[18] = A CellTox Green Cytotoxicity Assay to monitor cytotoxicity in HEK293 cells - 40 hour (AID 1224871); note: nearly all actives have a fitted effect of over 45% in size; note: potency is the fitted concentration of half-maximal effect
In short: as §1

[19] = qHTS assay to identify small molecule agonists of the estrogen related receptor signaling pathway with the pleiotropic PPARgamma coactivator (PGC) from Tox21 10K library (AID 1224842); note: nearly all actives have a fitted effect of over 15% in size; note: potency is the fitted concentration of half-maximal effect
In short: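 Luminescence from One-Glo (30 min, room temperature) measured after PGC/ERR cells had 18 h at 37 C with pinned compound (23 nL in DMSO). Cells had been seeded at 2,000 per well and pre-incubated 6 h.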

Row | SMILES | Potency [1] | Potency [2] | Potency [3] | Potency [4] | Potency [5] | Potency [6] | Potency [7] | Potency [8] | Potency [9] | Potency [10] | Potency [11] | Potency [12] | Potency [13] | Potency [14] | Potency [15] | Potency [16] | activity change, positive = activation ([17]; at 42.5 µM (top of the series)) | Potency [18] | Potency [19] | activity change, positive = activation ([17]; at 92.4 µM (top of the series))
1 | O=C(O)Cc1ccc2c(c1)C(=O)c1ccccc1CO2 | 30.9 µM (active) | inactive | inactive | inactive | inactive | inactive | inactive | inactive | inactive | inactive | inactive | inactive | inactive |  |  |  |  |  |  | 
2 | C=CC(=O)Nc1cc2c(Nc3ccc(F)c(Cl)c3)ncnc2cc1OCCCN1CCOCC1 | inactive | 13.3 µM (active) | 13.3 µM (active) | 13.3 µM (active) | inactive | 23.9 µM (active) | inactive |  |  | 8.49 µM (active) |  | inactive | 10.7 µM (active) | inactive | inactive | 16.8 µM (active) | -63.1% | 10.7 µM (active) |  | 
3 | COc1cc(S(=O)(=O)O)c(C)cc1N=Nc1c(O)ccc2cc(S(=O)(=O)O)ccc12 | 63.3 µM (active) | 30.6 µM (active) | 27.3 µM (active) | 27.3 µM (active) | inactive | inactive |  | inactive | 45 µM (active) |  | inactive | inactive | inactive | inactive |  |  |  | inactive | inactive | -21.5%
4 | O=C(Oc1ccccc1)Oc1ccccc1 | 31.6 µM (active) | inactive | inactive | inactive | inactive | inactive | inactive | inactive | inactive |  | inactive |  | 34.5 µM (active) |  |  | inactive |  | inactive |  | -11.4%
5 | CN1CCCCC1CCN1c2ccccc2Sc2ccc(S(C)=O)cc21 (stereo not given) | inactive | inactive | inactive |  | inactive |  | inactive |  |  | inactive |  | inactive | inactive | inactive |  |  |  | inactive |  | 
6 | CC1=Nc2ccccc2C1(C)C | 20 µM (active) | inactive | inactive | inactive | inactive | inactive |  | inactive |  | inactive |  | inactive | inactive |  | inactive | inactive |  | inactive | 30.7 µM (active) | 
7 | CCCC(=O)OCOC(=O)C1=C(C)NC(C)=C(C(=O)OC)C1c1cccc(Cl)c1Cl (stereo not given) | inactive | inactive | inactive | inactive | inactive | inactive | inactive | inactive | inactive | inactive | inactive | inactive | inactive |  |  |  |  |  |  | 
8 | O=C(Nc1ccc2c(O)c(N=Nc3ccc(N=Nc4ccc(S(=O)(=O)O)cc4)cc3)c(S(=O)(=O)O)cc2c1)c1ccccc1 | 35.6 µM (active) | 24.3 µM (active) | 27.3 µM (active) | 24.3 µM (active) | inactive | inactive |  |  |  |  |  | inactive |  | inactive | 27.3 µM (active) |  |  | inactive |  | -30%
